Assay outcomes as filed in PubChem BioAssay.
A selection: hits, their analogues and other compounds. The true share with any hit is near 2.8%.
Pol kappa inh = qHTS for Inhibitors of Polymerase Kappa; purified Pol kappa, fluorescent DNA synthesis assay, 10 min; Potency, µM (highest dose often 107 µM), usual class: inhibitors; actives 0.53% (n = 400,000)
Target sequence (Q9UBT6 whole entry, looked up): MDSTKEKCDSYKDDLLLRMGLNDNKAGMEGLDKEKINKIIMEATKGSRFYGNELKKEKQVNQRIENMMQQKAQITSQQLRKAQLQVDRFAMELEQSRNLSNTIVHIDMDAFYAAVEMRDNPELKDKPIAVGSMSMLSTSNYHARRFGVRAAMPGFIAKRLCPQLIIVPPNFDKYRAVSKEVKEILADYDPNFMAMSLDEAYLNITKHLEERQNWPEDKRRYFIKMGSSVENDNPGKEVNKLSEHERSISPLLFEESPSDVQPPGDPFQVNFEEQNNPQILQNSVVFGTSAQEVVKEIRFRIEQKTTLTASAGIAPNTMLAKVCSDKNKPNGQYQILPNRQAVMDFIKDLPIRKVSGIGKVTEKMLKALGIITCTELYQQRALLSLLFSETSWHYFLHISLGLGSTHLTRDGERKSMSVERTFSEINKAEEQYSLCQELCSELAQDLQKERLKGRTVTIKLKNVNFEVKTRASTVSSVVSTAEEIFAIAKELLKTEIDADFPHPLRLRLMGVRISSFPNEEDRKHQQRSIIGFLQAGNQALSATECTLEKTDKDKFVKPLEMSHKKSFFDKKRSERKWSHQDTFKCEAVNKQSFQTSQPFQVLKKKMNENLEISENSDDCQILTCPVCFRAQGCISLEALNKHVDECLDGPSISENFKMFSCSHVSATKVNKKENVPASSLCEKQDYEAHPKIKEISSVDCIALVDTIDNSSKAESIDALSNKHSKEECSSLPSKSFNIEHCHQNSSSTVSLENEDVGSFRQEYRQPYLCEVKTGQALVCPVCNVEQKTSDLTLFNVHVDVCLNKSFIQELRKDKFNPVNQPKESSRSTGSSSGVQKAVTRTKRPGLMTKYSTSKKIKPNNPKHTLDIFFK
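10 nM Pol kappa was preincubated with compounds for 15 min at room temperature. Reaction started with 50 nM (final) substrate. Fluorescence read kinetically at 0 and 10 min.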
PI5P4K alpha inh = qHTS for Inhibitors of phosphatidylinositol 5-phosphate 4-kinase (PI5P4K) | Phosphatidylinositol 5-phosphate 4-kinase type-2 alpha (Homo sapiens), P48426 | PI5P4Kalpha enzyme, ADP-Glo luminescence, 60 min; stronger effect = lower value | actives 1.2% (n = 330,000) | max response, %; active means max response of -50% or lower; inconclusive means between -30% and -50%; inactive means -30% or higher; further: value at the top dose of about 77 µM
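Single end-point luminescence (ADP-Glo) quantified ADP from PI5P4Kalpha turnover; ATP 5 microM final, 1 h at RT, 0.1% CHAPS and 0.28 mM EGTA in HEPES pH 7.4.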
Pol beta inh = qHTS Assay for Inhibitors of DNA Polymerase Beta | P06746 | Pol beta primer extension/strand displacement, fluorescence kinetic | Potency, µM (highest dose often 114 µM), actives largely listed as inhibitors | actives 1.3% (n = 340,000)
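Kinetic readout of DNA synthesis with strand displacement by Pol beta. Compound and 10 nM enzyme sit 15 min at room temperature; 50 nM substrate starts the reaction, read immediately and at 10 min.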
POLI inh = qHTS for Inhibitors of Polymerase Iota; DNA polymerase iota (Homo sapiens), Q9UNA4; Pol iota fluorescent replication assay, 10 min; Potency, µM (highest dose often 115 µM), hits mostly inhibitors; actives 1% (n = 390,000); AID 588590, 2011
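Fluorescent replication assay read twice, at 0 min and 10 min after adding 50 nM (final) substrate. Enzyme (10 nM) and compounds were first incubated 15 min at room temperature; enzyme-free buffer wells were negative controls.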
Pol eta inh = qHTS for Inhibitors of Polymerase Eta. DNA polymerase eta (Homo sapiens), Q9Y253. recombinant Pol eta, fluorescent DNA replication assay. Potency, µM (highest dose often 114 µM), hits mostly inhibitors. actives 1.2% (n = 390,000)
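Pol eta (10 nM) was preincubated with compounds for 15 min at room temperature, after which fluorescent replication substrate (50 nM final) was added to start the reaction. Fluorescence was read kinetically at 0 and 10 min.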
WRN inhibitor = qHTS for Inhibitors of WRN Helicase; actives 0.46% (n = 360,000); Potency, µM (doses to about 114 µM), hits mostly inhibitors; Bifunctional 3'-5' exonuclease/ATP-dependent helicase WRN (Homo sapiens), Q14191; WRN helicase unwinding, fluorescent forked duplex, kinetic; further: nearly all actives have a fitted effect of over 55% in size
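Screening of the MLSMR collection measured strand separation of a quenched forked DNA duplex (100 nM) by 20 nM WRN with 2 mM ATP, all final. Compounds were preincubated with enzyme 15 min at room temperature.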
Hits are given with their value; 0 = inactive; ? = inconclusive; - = no result given; [ ] = dose if it differs, or a comment. Unless noted, the call rests on the fitted dose curve; in most records, active means well fitted curve in the direction sought with a large enough effect; inconclusive means small, poorly fitted or top-dose-only effect, or another doubt; inactive means no such curve, though single readings can be large; an effect the other way counts as inactive or inconclusive.

SMILES	Pol kappa inh	PI5P4K alpha inh	Pol beta inh	POLI inh	Pol eta inh	WRN inhibitor
COCCCNC(=O)c1sc2nc(C)c(C(=O)Nc3ccc(C)cc3C)c(-c3ccccc3Cl)c2c1N	0	-	0	0	0	-
Cc1cc(=O)cc(C)n1-c1ccc(Br)cc1	0	0	0	0	0	16µM
Cc1cccc(CN2Cc3cccc4c3[C@H](C=CC4)CC2=O)c1	0	-	-	0	-	-
CCOc1cc(NC(=O)c2ccco2)c(OCC)cc1NC(=O)c1cc(OC)c(OC)c(OC)c1	0	0	0	0	0	0
C[C@@H]1C[C@H]2[C@@H]3CCC4=CC(=O)C=C[C@]4(C)[C@@]3(F)C(O)C[C@]2(C)[C@@]1(O)C(=O)CO (some centres undefined)	0	-	-	0	-	-
CCN(Cc1nc(-c2ccc(OC)cc2)oc1C)S(=O)(=O)c1ccc(Cl)cc1	0	-	?	0	0	-
NC(=S)N/N=C/c1coc2ccc(O)cc2c1=O	0	-72	0	0	0	0
O=C(Cn1cnc([N+](=O)[O-])n1)c1ccc(O)c(O)c1	?	0	?	7.1µM	?	0
O=[S+]([O-])([O-])c1ccc2c(c1)cc([S+](=O)([O-])[O-])c1nn(-c3ccc(/C=C/c4ccc(-n5nc6c([S+](=O)([O-])[O-])cc7cc([S+](=O)([O-])[O-])ccc7c6n5)cc4[S+](=O)([O-])[O-])c([S+](=O)([O-])[O-])c3)nc12	10µM	-	-	?	-	-
COc1ccc([N+](=O)[O-])cc1NC(=O)Nc1ccc(OC)c(OC)c1	0	0	20µM	0	0	?
CCOC(=O)Cc1nnc(NC(=O)c2ncn[nH]2)s1	0	0	0	7.1µM	0	0
CCOC(=O)c1c(C)[nH]c(N=Nc2ccc(C)cc2C)c1C	0	0	0	0	0	0
CCc1nn2c(=O)cc(COC(=O)c3ccccc3)nc2s1	0	-	0	0	0	-
O=C(O)c1ccc(Cl)c(NC(=S)NC(=O)c2cccc(COc3ccccc3)c2)c1	0	0	25µM	0	45µM	0[11.6 µM]
COc1ccc2c(c1)n([O-])c1c([n+]2=O)CCC1	0	?	0	?	22µM	0
CNc1c(C(=O)O)ccc2c1C(=O)c1ccccc1C2=O	0	?	0	0	?	0
CCn1nnc(NC(=O)CSc2ccc(Cl)cc2)n1	79µM	-	25µM	25µM	50µM	?
O=C(Cn1ncc(Cl)c(Cl)c1=O)NC(=O)NC1CCCCC1	0	-50	-	?	?	0[11.6 µM]
COc1ccc(NC(=O)/C(C#N)=C\c2ccc(-c3cccc(C(=O)O)c3C)o2)cc1	?	0	7.9µM	?	22µM	0[11.6 µM]
Cc1ccc(NC(=O)CN(C)C(=O)Cn2cc(C(F)(F)F)ccc2=O)cc1	0	0	0	0	0	0
Cn1nc(-c2ccc(OCC(=O)Nc3cccnc3)cc2)c2ccccc2c1=O	0	0	0	0	0	0
N#CC1=C(N)SC(N)=C(C#N)C1c1c(Cl)cccc1Cl	0	-65	0	?	0	0
OCCCn1c(CCNc2nc(-c3ccc(Cl)cc3)cs2)nc2cc(C(F)(F)F)ccc21	0	0	-	0	0	0
Cc1ccc(/C=C/C2=Cc3c(sc(NC(=O)CSc4n[nH]c(N)n4)c3C#N)C(C)(C)C2)o1	-	-	40µM	-	-	-
C=CCn1c(SCC(=O)c2ccccc2)nnc1-c1cc2ccccc2o1	0	0	?	0	0	0
SMILES	Pol kappa inh	PI5P4K alpha inh	Pol beta inh	POLI inh	Pol eta inh	WRN inhibitor
CCOC(=O)C(O)(NC(=O)c1cccnc1)C(F)(F)F (centres undefined)	0	0	0	0	0	0
O=C(NCc1ccco1)c1cccs1	0	0	0	?	?	0
COc1ccc(Cn2cc3c(-c4ccc(F)cc4)nnc-3c3cc(OC)c(OC)cc32)cc1	0	0	79µM	0	0	0
COc1ccc(C(c2c(C)[nH]n(-c3ccccc3)c2=O)c2c(C)[nH]n(-c3ccccc3)c2=O)cc1OC	0	0	0	1.26µM	0	?
NC(=S)N/N=C/c1ccc(-c2ccc([N+](=O)[O-])cc2)o1	0	-56	0	0	0	0
COc1ccc2c(c1)Cc1sc(NC(=O)c3cccc(C)c3)nc1-2	0	-	0	8.91µM	-	-
COc1ccc(C(=O)COC(=O)CN2CC(=O)Oc3ccccc32)cc1Br	0	0	?	25.1µM	0	0
O=C(c1ccc(Cl)cc1)N1CCC(c2nc3ccccc3o2)CC1	0	-	0	0	0	-
C#CCOCCOCCOCCNc1nc(N2CCN(C(=O)[C@H](Cc3ccc(O)cc3)n3cc([C@@H](N)C(C)CC)nn3)CC2)nc(N2CCN(C(=O)[C@H](Cc3cc4ccccc4[nH]3)n3cc([C@@H](N)C(C)CC)nn3)CC2)n1 (some centres undefined)	0	?	25µM	28µM	0	0
O=C(CN1C=NS(=O)(=O)c2ccccc21)Nc1ccccc1F	0	-	0	0	0	-
O=C(O)CSc1ncnc2scc(-c3ccc(Br)cc3)c12	0	-66	0	0	0	0
CC1=C(C(=O)OCc2ccccc2)C(c2ccc([N+](=O)[O-])cc2)NC(=O)N1CCCC(=O)O (centres undefined)	0	-68.2	0	0	0	0
Cc1ccc2[nH]c(CSc3nnc(NC(=O)COc4ccccc4)s3)cc(=O)c2c1	0	-	0	0	0	-
Cc1cccn2c(=O)cc(COc3ccc(NC(=O)c4cccc(F)c4)cc3)nc12	0	-	0	0	0	-
Cc1ccc(-c2csc3ncnc(Sc4nnnn4-c4ccccc4)c23)cc1	0	-	-	0	-	-
COc1cc(C(=O)N2CCc3c([nH]c4ccccc34)C2c2ccc(C)cc2)cc(OC)c1OC (centres undefined)	0	-	0	0	0	-
O=C(Cn1c(SCC(=O)N2CCc3ccccc32)nc2ccccc21)NC1CCCC1	0	0	0	0	0	0
O=C1OC2(c3ccccc31)c1ccccc1-c1ccccc12	0	0	-	0	0	0
CC[N+]1(C)CCC(O)(c2ccc(OC)cc2)C(C(=O)c2ccc(OC)cc2)C1 (centres undefined)	0	0	-	?	?	10µM
COc1ccc(CCNC(=O)c2cc3c(=O)n4ccccc4nc3n(CCCN3CCOCC3)c2=N)cc1	0	0	0	0	0	0
O=C(Cn1c2ccccc2c(=O)c2ccccc21)N/N=C/c1ccc(N2CCCC2)c([N+](=O)[O-])c1	0	0	0	0	?	0
O=C(Nc1nc2c(F)cc(F)cc2s1)c1ccc(S(=O)(=O)N2CCc3ccccc32)cc1	0	-	32µM	?	0	-
C[C@@H]1[C@H](c2ccccc2)OCCS(=O)(=O)N1Cc1cccc(Cl)c1	0	-	-	0	-	-
CN(CC(=O)Nc1cccc(F)c1)C(=O)c1ccc(COc2ccccc2)cc1	0	0	-	79.4µM	0	0[11.6 µM]
O=C(COc1cccc2ccccc12)N/N=C/c1ccccc1OCc1ccc(C(=O)O)cc1	0	0	89µM	0	79µM	0[11.6 µM]
CN=c1scc(-c2ccc(F)cc2)n1/N=C/c1ccc(O)c(O)c1	0	0	5µM	?	?	0
C#CCOCCOCCOCCNc1nc(N2CCN(C(=O)[C@H](Cc3cc4ccccc4[nH]3)n3cc([C@@H](N)Cc4ccc(O)cc4)nn3)CC2)nc(N2CCN(C(=O)[C@H](Cc3cc4ccccc4[nH]3)n3cc([C@@H](N)CC(C)C)nn3)CC2)n1	0	?	0	?	0	0
